Compound activity deposited in PubChem BioAssay by National Center for Advancing Translational Sciences (NCATS).
aSyn rescue: inhibitors of alpha-synuclein toxicity in yeast. Potency, µM (top dose mostly 46.1 µM), without a hit: at the top dose growth rescue (activation), hits mostly activators. Yeast expressing alpha-synuclein, growth rescue, BacTiter-Glo, 24 h. actives 0.14% (n = 370,000); also: % of control where 0% means no effect; nearly all actives have a fitted effect of over 65% in size
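Rescue of yeast growth: cells expressing toxic alpha-synuclein, induced in galactose at OD600 0.02, incubated with compound 24 h at 30 C. ATP luminescence quantified growth; inhibitors of toxicity appear as activators.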
TDP43 rescue: rescues yeast growth from TDP-43 toxicity; Potency, µM (highest dose often 46.1 µM), inactives show at the highest dose growth rescue (activation), usual class: activators; actives 1.8% (n = 410,000); TDP-43 expressing yeast growth rescue, BacTiter-Glo, 24 h; AID 652104; also: % of control where 0% means no effect; nearly all actives have a fitted effect of over 50% in size
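Galactose-induced TDP-43 yeast, OD600=0.02, compound pinned; 24 hr, 30 deg C; BacTiter-Glo luminescence for growth. Inhibitors of TDP-43 toxicity read as activators.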
FUS suppressor: FUS proteinopathy suppression in yeast | S. cerevisiae FUS-expressing, growth rescue, OD600, 24 h | Potency, µM (doses to about 76.6 µM), actives largely listed as activators | actives 0.24% (n = 390,000);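 also: plate controls were DMSO vehicle for no effect and reference control for full effect; nearly all actives have a fitted effect of over 55% in size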
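Read-out: OD at 600 nm after 24hr at 30C, reporting rescue of FUS-induced yeast toxicity. Cells at OD 0.005 in galactose (2%) minimal medium; compounds tested in a dilution series; CP55940 titration from 92uM final as control.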
Abeta rescue: restores growth of yeast expressing A-beta42 peptide; AID 1347071; yeast expressing A-beta42, growth rescue, OD600, 48 h; response scale: 0% DMSO, 100% iron-clioquinol control; actives 0.063% (n = 410,000); Potency, µM (series often up to 46.1 µM), most hits filed as activators; also: nearly all actives have a fitted effect of over 55% in size
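Yeast A-beta toxicity model in growth medium with pinned compounds, 48 h at 30 C; growth read as absorbance at 600 nm. Normalized to FeCl3/clioquinol equimolar mix (positive) and DMSO (negative).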
An asterisk follows results filed as active; i = inactive; ? = inconclusive; nt = no result shown; [ ] = remark or other dose. Hits are enriched below; roughly 2.1% of the tested compounds scored in any of these assays. Calls follow the shape of the dose curve; as a rule, active = well fitted curve in the direction sought with a large enough effect; inconclusive = small, poorly fitted or top-dose-only effect, or another doubt; inactive = no such curve, though single readings can be large; an effect the other way counts as inactive or inconclusive. Potency is read from the fitted curve at half-maximal effect.

SMILES	aSyn rescue	TDP43 rescue	FUS suppressor	Abeta rescue
O=C(CCCC(=O)OCC(Cl)=C(Cl)Cl)Nc1ccc(F)cc1	10%	16µM*	i	i
Cc1cc(C(=O)CSc2nc3ccccc3o2)c(C)n1C1CC1	8%	22µM*	i	i
CC(C)(C)c1ccc(C2=CC(c3ccccc3)n3ncnc3N2)cc1 (stereo not given)	-7%	23%	i	i
O=C(c1ccc(F)cc1)N1c2ncnn2C2(CCCCC2)[C@@H]2CCCC[C@@H]21	nt	?	i	i
CCCCCC(=O)NC1CCCCN(Cc2ccc(Cl)cc2)C1=O (stereo not given)	nt	nt	i	nt
COc1ccc(/C=C/C(=O)c2ccc3c(c2)OCCO3)cc1[N+](=O)[O-]	0%	13µM*	i	i
C=C1C=C(C)n2ncc(C(=O)NCCCCCC)c2N1	0%	nt	nt	nt
CNc1c(Br)cc(C=O)cc1Br	2%	nt	nt	nt
COc1cc(OC)c(/C=C/c2c3ccccc3cc[n+]2C)c(OC)c1	0%	nt	nt	nt
CC(C)Oc1ccc(C(=O)OCC(=O)NC2CCCCCC2)cc1	1%	?	i	i
CC(C)c1cnc2c(c1SCC(=O)Nc1ccc(OC(F)(F)F)cc1)c(=O)n(C)c(=O)n2C	nt	18%	i	i
O=C(Nc1nnc(-c2ccc(F)cc2)o1)c1cc(Cl)sc1Cl	?	?	nt	i
N#C/C(=C\c1ccc(-c2ccc(C(=O)O)cc2)o1)C(=O)Nc1ccccc1C(=O)O	nt	?	i	i
COc1ccc(-c2cc3ccc(O)c(CN4CCC(C)CC4)c3oc2=O)cc1	nt	0%	i	i
CC(=O)Oc1ccc2c(c1)CCC1C2CCC2(C)C(OC(C)=O)CCC12 (stereo not given)	-16%	32µM*	?	i
CCCNC(=O)c1oc2ccc3c(c2c1C)C(=O)CC(C)(C)O3	-2%	14µM*	i	i
Cc1noc(/C=C/c2nn(C)cc2Cl)c1[N+](=O)[O-]	7%	13µM*	i	i
O=C(CSc1n[nH]c(-c2ccccc2Cl)n1)N1CCN(c2ccc(F)cc2)CC1	nt	?	i	i
O=[N+]([O-])c1ccc(NCCCN2CCC(C(O)(c3ccccc3)c3ccccc3)CC2)cc1	nt	nt	i	nt
Cc1cccc(CSCc2ccc(C(=O)NCCc3ccccc3)o2)c1	21%	35µM*	i	i
CCN(C[C@@H]1[C@@H](c2ccccc2)[C@H](CO)N1S(C)(=O)=O)C(=O)C1CCC1	nt	nt	i	nt
COc1ccc(C(C)(C)C)cc1NC(=O)COC(=O)c1ccc([N+](=O)[O-])o1	-73%	-93%	i	i
Clc1ccc(N2COC3c4cccc5cccc(c45)C32)cc1 (stereo not given)	13%	10µM*	i	i
CCN(CC)c1nc(NN)nc(Nc2ccc(C)c(Cl)c2)n1	-9%	13µM*	i	?
Clc1cccc(Cc2c(-c3ccccc3)nc3ccc(Cl)cn23)c1	2%	32µM*	i	i
SMILES	aSyn rescue	TDP43 rescue	FUS suppressor	Abeta rescue
COc1ccc(/C=C/c2nc(N)nc(-c3ccccc3O)n2)cc1OC	13%	16µM*	nt	i
OCc1cccc(-c2cnc3c(Nc4cccc(OC(F)(F)C(F)F)c4)nccn23)c1	-7%	20µM*	?	i
N#C/C(=C/c1ccc(N2CCCCC2)o1)c1cccc(F)c1	2%	-25%	32µM*	i
OC(c1ccccc1)(c1nc(-c2cccc(C(F)(F)F)c2)cs1)C(F)(F)F (stereo not given)	-84%	-92%	i	i
Cc1ccn2c(=O)nc(SCC(=O)Nc3cccc4ccccc34)nc2c1	15%	-2%	22µM*	i
O=C(/C=C/c1ccc2c(c1)OCO2)c1ccc(O)cc1O	-28%	8.9µM*	i	i
Cc1ccc(C(=O)c2cn(Cc3ccc(F)cc3)c3nc(C)ccc3c2=O)cc1	nt	?	i	i
NC(=NC(=O)c1ccc(Cl)cc1)N1N=CCC1c1ccccc1 (stereo not given)	0%	?	i	i
Cc1ccc(Nc2nc(-c3sc(C)nc3C)cs2)cc1	-3%	20µM*	i	i
O=c1cc(CNc2ccc(Br)cc2)nc2sccn12	?	20µM*	nt	i
Cc1c(Cl)ccc2sc(N3CCN(C(=O)C4=COCCO4)CC3)nc12	8%	?	i	i
O=C(COC(=O)c1cc(-c2ccccc2)nc2ccccc12)NC1CC1	-1%[1.84 µM]	35µM*	?	i
C[C@H]1[C@@H](OC(=O)NCc2ccc(Cl)cc2)CC[C@@]23CCCN2C(=O)CCC[C@@H]13	nt	nt	i	nt
O=C(Nc1ccccc1)n1ccc2ccc(-c3ccc4cc[nH]c4c3)cc21	nt	nt	i	nt
CC1=C(C#N)C(=O)NC(=O)/C1=C\c1ccc(-c2ccc(C)cc2[N+](=O)[O-])o1	5%	32µM*	i	i
COc1ccc2c(c1)C(=NO)c1cc(OC)ccc1-2	-5%	11µM*	i	i
COc1cc(NC(=O)c2ccccn2)ccc1NC(=O)c1ccccc1Cl	nt	nt	i	nt
O=S(=O)(c1cc(Cl)ccc1Cl)N1CCCCC1	10%	16µM*	i	i
COc1ccccc1NC(=O)c1nc(S(=O)(=O)Cc2ccccc2)ncc1Cl	4%	-9%	i	i
CCN1CCN(c2c(S(=O)(=O)c3ccc(OC)cc3)cnc3cc(OC)c(OC)cc23)CC1	nt	19%	i	i
Cc1cccc(Nc2ncnc3onc(-c4cccc(Cl)c4)c23)c1C	-2%	13µM*	?	i
Cc1nc2ccc(NC(=O)Cc3cccc(F)c3)cc2s1	1%	-20%	i	i
S=C(NCc1ccccc1)Nc1ccc2ccccc2c1	2%	?	i	?
Cc1ccc(C)c(N2CCN(C(=O)Cn3ncc4ccsc4c3=O)CC2)c1	16µM*	-6%	?	i
CCN(Cc1ccccc1)C(=S)NC(=O)c1ccccc1Br	12%	24%	i	10µM*
SMILES	aSyn rescue	TDP43 rescue	FUS suppressor	Abeta rescue
Nc1ccc2c(c1)-c1ccccc1S(=O)(=O)N2	-7%	-15%	28µM*	i
CCN(Cc1cccc(S(=O)(=O)O)c1)c1ccc(C(=C2C=CC(=[N+](CC)Cc3cccc(S(=O)(=O)O)c3)C=C2)c2ccc(O)cc2S(=O)(=O)O)cc1	-64%	nt	nt	nt
CCCCCCCNC(=O)C1(CC2CC(c3cccc(Br)c3)=NO2)CCN(C(=O)CCCCCBr)CC1 (stereo not given)	15%	?	28µM*	i
CC(=O)NC1CC2CCCC(C1)N2S(=O)(=O)c1cccc(F)c1 (stereo not given)	-1%	-5%	32µM*	i
CCOC(=O)[C@@H]1[C@H]2COc3ccccc3[C@H]2N2C(=O)N(c3ccc(Cl)cc3)C(=O)[C@]12C	-6%	35µM*	?	i
COc1ccccc1C(=O)NC1CCCCN(Cc2cccc(F)c2)C1=O (stereo not given)	nt	nt	i	nt
